{"source": "PubChem BioAssay (NCATS)", "note": "Results filed as inconclusive are left out. Calls of active or inactive are those of the source. Calls follow the shape of the dose curve; as a rule, active = well fitted cell-killing curve with a large enough effect; inconclusive = small, poorly fitted or top-dose-only effect, or effect the other way; inactive = no such curve, though single readings can be large or run the other way. Potency is read from the fitted curve at half-maximal effect."}
{"test": "Quantitative High-Throughput drug screen in 47 multiple myeloma cell lines against the NCATS MIPE library collection: OCIMY1_PLB cell viability assay (AID 1918979); also: nearly all actives have a fitted effect of over 35% in size", "conditions": "OCI-MY1 myeloma viability, CellTiter-Glo ATP, 48 h; series mostly up to 45.8 µM; viability: at the top concentration", "from_the_text": "PI: Beverly A. Mock Ph.D.\nLaboratory of Cancer Biology and Genetics,\nCenter for Cancer Research, National Cancer Institute,\nNational Institute of Health, Bethesda, Maryland\nDrug resistance and disease progression are common in multiple myeloma (MM) patients, underscoring the need for new therapeutic combinations. […] We hypothesized that effective combinations would reduce MYC expression and enhance p16 activity. […] These preclinical data identify potentially useful drug combinations for evaluation in drug-resistant MM and reveal potential mechanisms of combined drug sensitivity.\nDescribed herein is the primary MIPE qHTS used to cherrypick compounds. Validated compounds were then further tested for potential synergistic activiy.\n[1] Peat TJ, Gaikwad SM, Dubois W, Gyabaah-Kessie N, Zhang S, Gorjifard S, Phyo Z, Andres M, Hughitt VK, Simpson RM, Miller MA, Girvin AT, Taylor A, Williams D, D'Antonio N, Zhang Y, Rajagopalan A, Flietner E, Wilson K, Zhang X, Shinn P, Klumpp-Thomas C, McKnight C, Itkin Z, Chen L, Kazandijian D, Zhang J, Michalowski AM, Simmons JK, Keats J, Thomas CJ, Mock BA. Drug combinations identified by high-throughput screening promote cell cycle transition and upregulate Smad pathways in myeloma. Cancer Lett. 2023 Aug 1;568:216284. doi: 10.1016/j.canlet.2023.216284. Epub 2023 Jun 24. PMID: 37356470; PMCID: PMC10408729.\nSEQUENCE No. (e.g., 1, 2, 3, etc.); […] (e.g., Cells, Incubation, Reagent, etc.); VALUE and DESCRIPTION.\n1; Cells; 5 uL; white, solid bottom 1536-well Greiner assay plate.\n2; Compounds; 23 nL; Kalypsis pin tool (Wako USA) equipped with a 1536-well pin head to transfer to the assay plates.\n3; Incubation; 48 hours; 37C incubation.\n4; Reagent;5uL; CellTiter Glo (Promega).\n5; Detector; 425V; Luminescence; Viewlux PerkinElmer.\nNOTES (numbers refer to Sequence numbers above)\n1. The cell-based screening methods employed in this study were like those previously published. Briefly, the corresponding myeloma cell lines were screened in 1,536-well plates with 500 cells, 5-uL per well for inhibition of cell viability (assessed by measuring ATP levels with CellTiterGlo).\n2. NCATS MIPE 4.0 library of approved and investigational drugs were added using the Kalypsis pin tool. Wells treated with DMSO only for 100% viability and media only for 0% viability were used as controls.\n3. The assay plates were covered and incubated for 48 hours in a 37C, 5% CO2 incubator with controlled humidity.\n4. After 48 hours, CellTilter-GloTM luminescent substrate mix (Promega) reagent was added to the assay plate and plates we incubated for 5 min at room temperature.\n5. Signal was measured as median relative luminescence units on a ViewLux (PerkinElmer) multiplate reader.\n[1] Heske CM, Davis MI, Baumgart JT, Wilson K, Gormally MV, Chen L, Zhang X, Ceribelli M, Duveau DY, Guha R, Ferrer M, Arnaldez FI, Ji J, Tran HL, Zhang Y, Mendoza A, Helman LJ, Thomas CJ. Matrix Screen Identifies Synergistic Combination of PARP Inhibitors and Nicotinamide Phosphoribosyltransferase (NAMPT) Inhibitors in Ewing Sarcoma. Clin Cancer Res. 2017 Dec 1;23(23):7301-7311. doi: 10.1158/1078-0432.CCR-17-1121. Epub 2017 Sep 12. PMID: 28899971; PMCID: PMC6636827."}
{"smiles": "O=C(O)c1ccc(O)c2ncc(N3CCOCC3)cc12", "viability": "90.1% (inactive)"}
{"smiles": "CNC(=O)[C@H](CC1=CN=C2C=CCC=C12)NC(=O)[C@@H](CC(=O)NO)CC(C)C", "viability": "128% (inactive)"}
{"smiles": "NC(=O)c1nnn(Cc2cc(Cl)c(C(=O)c3ccc(Cl)cc3)c(Cl)c2)c1N", "viability": "94.1% (inactive)"}
{"smiles": "C[C@]12CCC3=C4CCC(=O)C=C4CC[C@@H]3[C@H]1CC[C@@]2(O)CC#N", "viability": "118% (inactive)"}
{"smiles": "CO[C@H]1/C=C\\O[C@@]2(C)Oc3c(C)c(O)c4c(O)c(c5c(nc6cc(C)ccn65)c4c3C2=O)NC(=O)C(C)=CC=C[C@H](C)[C@H](O)[C@@H](C)[C@@H](O)[C@@H](C)[C@H](OC(C)=O)[C@H]1C", "viability": "112% (inactive)"}
{"smiles": "CC(C)C[C@@H](N)[C@H](O)C(=O)N[C@H](C(=O)N[C@H](C(=O)N[C@@H](CC(=O)O)C(=O)O)C(C)C)C(C)C", "viability": "110% (inactive)"}
{"smiles": "CC1(COc2ccc3c(c2)ncn3-c2ccc3cccc(N4CCC(N)CC4)c3n2)COC1", "Potency": "1.48 µM (active)"}
{"smiles": "Nc1ccc(-c2ccc3ncc4ccc(=O)n(-c5cccc(C(F)(F)F)c5)c4c3c2)cn1", "Potency": "0.0235 µM (active)"}
{"smiles": "O=C(Nc1cccc(Cl)c1)Nc1ncc(CCNc2ncnc3ccsc23)s1", "Potency": "5.9 µM (active)"}
{"smiles": "CC1=C(C(=O)Nc2cc3cn[nH]c3cc2F)C(c2ccc(C(F)(F)F)cc2)CC(=O)N1", "note": "(stereo not given)", "viability": "108% (inactive)"}
{"smiles": "CC1(C)[C@H]2CC[C@]3(C)[C@@H](C(=O)C=C4[C@@H]5C[C@@](C)(C(=O)O)CC[C@]5(C)CC[C@]43C)[C@@]2(C)CC[C@@H]1O", "viability": "121% (inactive)"}
{"smiles": "O=C1NC(=O)C(=Cc2ccc(-c3ccc(F)cc3O)o2)S1", "viability": "98.3% (inactive)"}
{"smiles": "NC[C@H]1O[C@H](O[C@@H]2[C@@H](O)[C@@H](O[C@H]3O[C@H](CO)[C@@H](O)[C@H](N)[C@@H]3O)[C@H](N)C[C@@H]2N)[C@H](O)[C@@H](O)[C@H]1O", "viability": "111% (inactive)"}
{"smiles": "CN(C)CCOc1ccc(-c2nc(-c3ccc4c(c3)CCC4=NO)c(-c3ccncc3)[nH]2)cc1", "Potency": "20.9 µM (active)"}
{"smiles": "CC[C@H](C)C(=O)O[C@H]1C[C@H](O)C=C2C=C[C@H](C)[C@H](CC[C@@H](O)C[C@@H](O)CC(=O)O)[C@H]21", "viability": "121% (inactive)"}
{"smiles": "CN1CCC(COc2cnc(-c3cccc(Cn4nc(-c5cccc(C#N)c5)ccc4=O)c3)nc2)CC1", "viability": "80.4% (inactive)"}
{"smiles": "C[C@@H]1CCO[C@H]2Cn3cc(C(=O)NCc4ccc(F)cc4F)c(=O)c(O)c3C(=O)N12", "viability": "109% (inactive)"}
{"smiles": "C[C@H](c1ccc(F)cc1CCCC(=O)O)N(c1cc(F)ccc1F)S(=O)(=O)c1ccc(Cl)cc1", "viability": "103% (inactive)"}
{"smiles": "CN1CCc2c(n(Cc3ccc(C(=O)NO)cc3)c3ccccc23)C1", "Potency": "18.7 µM (active)"}
{"smiles": "OCCn1cc(-c2ccc3c(c2)CCC3=NO)c(-c2ccncc2)n1", "viability": "93.8% (inactive)"}
{"smiles": "CNC1[C@H](O)C(O[C@@H]2C(O)C(O[C@H]3O[C@H]([C@@H](C)NC)CC[C@H]3N)[C@@H](N)C[C@H]2N)OC[C@]1(C)O", "note": "(stereo not given in full)", "viability": "101% (inactive)"}
{"smiles": "CC1=C(CC(=O)O)c2cc(F)ccc2C1=Cc1ccc(S(C)=O)cc1", "note": "(stereo not given)", "viability": "92.5% (inactive)"}
{"smiles": "Cc1ccc2c(=O)c3cccc(CC(=O)O)c3oc2c1C", "viability": "90.8% (inactive)"}
{"smiles": "COc1ccc(-c2nc3ccc(C4=NNC(=O)CC4C)cc3[nH]2)cc1", "note": "(stereo not given)", "viability": "114% (inactive)"}
{"smiles": "Cc1cc(NC(=O)Nc2ccc(N(C)C)cc2)c2cc(F)cc(F)c2n1", "viability": "94.7% (inactive)"}
{"smiles": "CC(C)c1onc(-c2c(Cl)cccc2Cl)c1COc1ccc(C=Cc2cccc(C(=O)O)c2)c(Cl)c1", "viability": "111% (inactive)"}
{"smiles": "CC(C)(C)c1nc(-c2cccc(NS(=O)(=O)c3c(F)cccc3F)c2F)c(-c2ccnc(N)n2)s1", "viability": "103% (inactive)"}
{"smiles": "CN(C)c1nc(Cc2ccc(NC(=O)c3ccc(C(F)(F)F)cc3)cc2)nc(N(C)C)c1CC(=O)O", "viability": "110% (inactive)"}
{"smiles": "c1ccc(-c2oc3ncnc(NC[C@@H]4CCCO4)c3c2-c2ccccc2)cc1", "viability": "105% (inactive)"}
{"smiles": "NCC1CCC(C(=O)O)CC1", "note": "(stereo not given)", "viability": "119% (inactive)"}
{"smiles": "COc1ccc2c(c1)CC[C@H]1[C@@H]2CC[C@]2(C)[C@@H](NCCCCCCN3C(=O)C=CC3=O)CC[C@H]12", "viability": "104% (inactive)"}
{"smiles": "Cc1ccc(NC(=O)Nc2cc(C(F)(F)F)ccc2F)cc1Nc1ccc2c(c1)NC(=O)C2=Cc1ccc[nH]1", "Potency": "23.5 µM (active)"}
{"smiles": "CN(C(Cc1ccc(OS(=O)(=O)c2cccc3cnccc23)cc1)C(=O)N1CCN(c2ccccc2)CC1)S(=O)(=O)c1cccc2cnccc12", "note": "(stereo not given)", "Potency": "7.43 µM (active)"}
{"smiles": "O=C(CO)N1CCC(c2[nH]nc(-c3ccc(Cl)cc3)c2-c2ccncn2)CC1", "viability": "103% (inactive)"}
{"smiles": "CCN(CCO)CCCOc1ccc2c(Nc3cc(CC(=O)Nc4cccc(F)c4)[nH]n3)ncnc2c1", "viability": "100% (inactive)"}
{"smiles": "OC[C@H]1O[C@@H](OCCc2ccc(O)cc2)[C@H](O)[C@@H](O)[C@H]1O", "viability": "104% (inactive)"}
{"smiles": "COc1ccc2ccc(=O)oc2c1CC=C(C)C", "Potency": "23.5 µM (active)"}
{"smiles": "Cc1cc2nc3c(=O)[nH]c(=O)nc-3n(CC(O)C(O)C(O)CO)c2cc1C", "note": "(stereo not given)", "viability": "96.2% (inactive)"}
{"smiles": "CCOC(=O)N1c2ccc(C(F)(F)F)cc2[C@@H](N(Cc2cc(C(F)(F)F)cc(C(F)(F)F)c2)C(=O)OC)C[C@H]1CC", "Potency": "16.6 µM (active)"}
{"smiles": "O=c1[nH]nc(OCCCc2ccc(Cl)cc2)c(NCc2cccnc2)c1Br", "Potency": "18.7 µM (active)"}
